# Screening data from PubChem.
# CASP6 VEID inh – blocks human caspase-6 cleavage activity. inhibition, % at 12.5 µM. 350,000 tested, 0.53% active. P55212. purified caspase-6, Z-VEID-R110 cleavage fluorescence;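 active = mean inhibition across replicates at least about 35%, with every replicate also reaching that limit, limit read from the data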;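 also: 0% = median of neutral control wells and 100% = no fluorescence left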
# Target sequence (P55212 24-179 limits assumed): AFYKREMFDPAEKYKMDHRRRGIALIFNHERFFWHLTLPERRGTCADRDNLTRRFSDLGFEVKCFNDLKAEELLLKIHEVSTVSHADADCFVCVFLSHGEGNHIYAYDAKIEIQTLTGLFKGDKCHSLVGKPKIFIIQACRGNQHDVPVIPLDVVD
# Target sequence (P55212 194-293 limits assumed): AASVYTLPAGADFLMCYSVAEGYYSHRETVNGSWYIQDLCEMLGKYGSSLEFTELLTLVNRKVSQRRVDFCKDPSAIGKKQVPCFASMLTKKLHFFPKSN
# SIRT5 inh – sirtuin-5 (human) deacylase inhibition; Purified SirT5, succinyl-peptide AMC, trypsin-coupled fluorescence; 330,000 tested, 1.1% active; inhibition, % at 15 µM; Q9NXA8; AID 652115; in the data active = inhibition above about 15%
# Target sequence (Q9NXA8 whole entry, looked up): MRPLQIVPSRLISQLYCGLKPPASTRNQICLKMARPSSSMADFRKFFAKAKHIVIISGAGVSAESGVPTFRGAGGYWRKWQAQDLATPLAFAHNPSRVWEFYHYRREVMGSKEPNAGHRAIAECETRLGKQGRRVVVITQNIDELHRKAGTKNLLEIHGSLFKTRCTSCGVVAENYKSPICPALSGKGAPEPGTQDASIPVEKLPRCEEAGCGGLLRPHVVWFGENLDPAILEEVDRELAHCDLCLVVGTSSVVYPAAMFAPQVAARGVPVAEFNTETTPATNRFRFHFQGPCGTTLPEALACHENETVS
# NSD2 HMT inh – inhibitors of human histone methyltransferase NSD2; inhibition, % at 12.5 µM; 310,000 tested, 0.54% active; NSD2 peptide methylation, AlphaScreen, 120 min; O96028; in the data active = inhibition above about 50%
# UBC9 SUMO inh – inhibitors of human SUMOylation (UBC9); HTRF SUMOylation assay, SAE1/SAE2 + UBC9, in vitro; inhibition, % at 35 µM; 290,000 tested, 0.36% active; in the data active = inhibition above about 50%, passing the limit was not always enough
# An asterisk follows results filed as active; . = no result given; ! = repeats disagree. Sampled rows, rich in hits. Any-hit rate of the full collection: about 1.6%.
SMILES,CASP6 VEID inh,SIRT5 inh,NSD2 HMT inh,UBC9 SUMO inh
C[C@H](CO)N1C[C@H](C)[C@H](CN(C)Cc2ccncc2)Oc2ccc(NC(=O)CCN3CCOCC3)cc2C1=O,0,25*,.,.
CCOC(=O)N(C)C[C@@H]1OCc2ccccc2-c2ccccc2C(=O)N([C@@H](C)CO)C[C@H]1C,-2,25*,.,.
CCCCCCN1C[C@H](O)[C@@H](n2cc(COC(=O)c3ccccc3)nn2)C[C@@H]1c1ccc(Cl)cc1,-4,15*,.,.
CCn1c(SCc2nc3sc(C(=O)O)c(C)c3c(=O)[nH]2)nc2ccccc21,.,.,42,55*
COc1ccc(C(CNC(=O)C(CCSC)NC(=O)c2ccccc2Cl)N2CCOCC2)cc1 (configuration not stated),-4,0,-1,.
C[C@H](CO)N1C[C@H](C)[C@H](CN(C)C(=O)Nc2cccc3ccccc23)OCCCC[C@H](C)Oc2ccc(NS(=O)(=O)c3ccc(Cl)cc3)cc2C1=O,3,7,.,.
COc1ccc(CNC(=O)C[C@@H]2C[C@H]3c4cc(NC(=O)C5CCC5)ccc4O[C@H]3[C@H](CO)O2)cc1,-2,1,.,.
COc1ccc(-c2csc(NC(=O)c3ccccc3NS(=O)(=O)c3ccc(F)c(F)c3)n2)cc1,4,2,.,67*
COc1ccccc1C1C2=C(N=c3s/c(=C/c4cccc(OCC(=O)O)c4)c(=O)n31)c1ccccc1CC2 (configuration not stated),38*,10,7,20
COC(=O)C1(Cc2cc(-c3cccc(Br)c3)no2)CCN(C(=O)OC(C)(C)C)CC1,2,-4,.,-11
COc1ccc(NC(=O)Nc2ccc3c(c2)C(=O)N([C@H](C)CO)C[C@@H](C)[C@@H](CN(C)Cc2ccccc2)OCCCC[C@H](C)O3)cc1,-1,21*,.,.
O=C(O)c1cc(O)c2c(c1)[C@H]([C@H]1c3cc(C(=O)O)cc(O)c3C(=O)c3c(O[C@@H]4O[C@H](CO)[C@@H](O)[C@H](O)[C@H]4O)cccc31)c1cccc(OC3O[C@H](CO)[C@@H](O)[C@H](O)[C@H]3O)c1C2=O (some centres not stated),83*,4,.,.
O=C(/C=C/c1ccco1)N1CCN(S(=O)(=O)c2ccccc2)CC1,48*,5,-1,.
C[C@@H]1CN([C@H](C)CO)C(=O)c2cccc(NS(=O)(=O)c3cn(C)cn3)c2O[C@@H]1CN(C)C(=O)NC1CCCCC1,0,1,.,.
O=C(NC[C@@H]1CC[C@@H]2[C@@H](CN2S(=O)(=O)c2ccccc2[N+](=O)[O-])O1)C1CCOCC1,53*,-3,.,.
CCN(CC)C(=O)CSc1nc2ccccc2c(=O)n1CC,.,.,2,1
Fc1ccc(CNC2CCN(Cc3ccccc3)CC2)cc1,-18,21*,-1,11
C[C@H]1CN([C@@H](C)CO)C(=O)Cc2cc(NC(=O)Cc3ccccc3)ccc2O[C@@H]1CN(C)S(=O)(=O)c1ccc(F)cc1,1,0,.,.
CC1(C)CC(NC(=O)CCc2nnc(CCCCc3ccccc3)o2)CCO1 (configuration not stated),0,-2,0,3
OC(c1ccc(F)cc1)c1ncc(-c2ccccc2F)[nH]1 (configuration not stated),39*,-1,1,.
CO[C@@H]1CN(C)C(=O)c2ccc(NC(C)=O)cc2OC[C@H](C)N(C(=O)C2CCCCC2)C[C@@H]1C,2,5,.,.
NCC[C@@H]1CC[C@H](NC(=O)C2CC2)[C@H](CO)O1,0,0,.,.
CN(C)c1ccc(NC(=O)c2sc(SCC(=O)Nc3ccc(Br)cc3)nc2N)cc1,.,.,-4,55*
CCc1cc2c(=O)c(Oc3ccccc3F)c(C)oc2c(CN(C)C)c1O,.,.,0,64*
COc1ccccc1CN1C[C@H](C)[C@@H](OC)CN(C)C(=O)c2ccc(NC(C)=O)cc2OC[C@@H]1C,2,14,.,.
SMILES,CASP6 VEID inh,SIRT5 inh,NSD2 HMT inh,UBC9 SUMO inh
O=C1ON=C(c2ccccc2)/C1=C/c1ccc(O)c(O)c1,6,-2,24,-10
O=C(NCC(c1ccco1)N1CCc2ccccc21)c1ccccc1 (configuration not stated),52*,-3,14,.
CC1CCC2(CC1)NC(=O)N(Cc1cc(=O)n3ccsc3n1)C2=O (configuration not stated),.,.,2,1
CC(C)NC(=O)Nc1cccc2c1O[C@H](CN(C)S(=O)(=O)c1ccccc1)[C@H](C)CN([C@H](C)CO)C2=O,3,2,.,.
Cc1cccc2sc(NC(=O)C3CC3)nc12,1,24*,-2,3
COc1ccc2c3c(n(C)c2c1)[C@@H](CO)N(C)CC31CN(S(=O)(=O)c2cccc(C)c2)C1,2,1,.,.
CCCC#Cc1ccc2c(c1)[C@@H]1[C@@H](CCN1S(=O)(=O)c1ccccc1C)[C@@H](CO)N2,-1,18*,.,.
CO[C@@H]1CN(C)C(=O)c2ccc(NC(=O)c3ccno3)cc2OC[C@@H](C)NC[C@@H]1C,-3,2,.,.
CCOC(=O)C1=C(C)N=c2sc(=Cc3cc(Cl)c(OCC(=O)O)c(OC)c3)c(=O)n2C1c1ccccc1Cl (configuration not stated),28,24*,.,.
COc1cccc(S(=O)(=O)N2CC3(CCN(C)CC3)c3c([nH]c4cc(OC)ccc34)[C@@H]2CO)c1,.,2,.,.
CCOc1cc(/C=N/Nc2ccc(C(=O)O)cc2)ccc1OC(=O)c1ccccc1C,14,26*,5,15
COCC(=O)Nc1ccc2c(c1)OC[C@H](C)N(CC1CCCCC1)C[C@H](C)[C@H](OC)CN(C)C2=O,-13,0,.,.
C[C@@H](NC(=O)C[C@H]1CC[C@@H]2[C@H](COC[C@H](O)CN2Cc2ccc(C(F)(F)F)cc2)O1)c1ccccc1,-1,14,.,.
COc1ccc(CN2CCN(C(=O)c3cccc4ccccc34)CC2)c(OC)c1OC,11,15*,1,23
C[C@H]1CN([C@@H](C)CO)S(=O)(=O)c2ccc(/C=C/c3ccccc3)cc2O[C@H]1CN(C)C(=O)Nc1cc(F)ccc1F,-2,22*,.,.
C[C@H]1CN([C@@H](C)CO)C(=O)c2cc(NC(=O)CCC(F)(F)F)ccc2O[C@H]1CN(C)C,2,17*,.,.
Cc1ccc(NC(=S)NC(=O)/C=C/c2ccco2)c(O)c1,43*,12,11,13
CO[C@H]1CN(C)C(=O)c2ccc(NS(=O)(=O)CC(F)(F)F)cc2OC[C@H](C)NC[C@@H]1C,1,-3,.,.
Cc1noc(C)c1NC(=O)Nc1ccc2c(c1)C(=O)N([C@@H](C)CO)C[C@@H](C)[C@@H](CN(C)S(=O)(=O)c1cn(C)cn1)OCCCC[C@@H](C)O2,-3,17*,.,.
Cc1ccccc1S(=O)(=O)NCC[C@H]1CC[C@H](NC(=O)C2CCC2)[C@@H](CO)O1,0,1,.,.
OC[C@@H]1[C@H](c2ccc(C#CC3(O)CCCC3)cc2)[C@@H]2CN(Cc3cccnc3)CCCCN12,.,-4,.,.
C[C@@H]1CN([C@@H](C)CO)S(=O)(=O)c2ccc(/C=C/c3ccccc3)cc2O[C@H]1CN(C)C(=O)NC1CCCC1,-1,16*,.,.
C[C@H]1CN([C@@H](C)CO)C(=O)c2c(c3ccccc3n2C)-c2ccccc2CO[C@@H]1CN(C)C(=O)Nc1cccc(Cl)c1Cl,0,1,.,.
COc1ccc(CC(=O)Nc2ccc(OC)nc2)cc1,2,-2,-1,1
NC(=S)N=Nc1c(O)n(CCCl)c2ccccc12,-2,19*,2,8
C[C@@H]1CN([C@H](C)CO)C(=O)c2cc(Br)cnc2O[C@H]1CN(C)C(=O)c1ccccc1F,-1,0,.,.
